In PubChem BioAssay (NCATS):
Records with an inconclusive call do not appear. Calls of active or inactive are those of the source. The call rests on the fitted dose curve; in most records, active means well fitted cell-killing curve with a large enough effect; inconclusive means small, poorly fitted or top-dose-only effect; inactive means flat fitted curve, though single readings scatter.

Experiments:
[1] = Cell Viability - LYMP2-025 (AID 976); further: series mostly up to about 92 µM
How it was run: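 Human lymphoblastoid LYMP2-025 cells (2500/well) were pre-incubated 5 hr at 37 C, then treated with compounds for 24 hr at 37 C in complete medium. Viability was read as intracellular ATP by CellTiter-Glo luminescence; AC50 from Hill fits.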

[2] = Cell Viability - LYMP2-002 (AID 977); further: series mostly up to about 92 µM
How it was run: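 Luminescent ATP readout (CellTiter-Glo, 30 min room temperature) after 24 h compound exposure at 37 C of a human lymphoblastoid line, 2500 cells/well. AC50 values derived by standard Hill fitting of qHTS concentration-response data.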

[3] = Cell Viability - LYMP2-006 (AID 978); further: series mostly up to about 92 µM; nearly all actives have a fitted effect of over 60% in size
How it was run: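 Cells are seeded at 2500 per well and rested 5 hr at 37 C. Compounds are added across a concentration series for 24 hr at 37 C, after which ATP is quantified by luciferase luminescence.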

[4] = Cell Viability - LYMP2-007 (AID 979);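 further: cells exposed to compound for 24 h before reading; nearly all actives have a fitted effect of over 60% in size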
How it was run: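 Human lymphoblastoid cells (2500/well) were plated in complete medium, incubated 5 hr at 37 C, then exposed to compounds for 24 hr at 37 C. Intracellular ATP was read by CellTiter-Glo luminescence after 30 min at room temperature; AC50 from Hill fits.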

[5] = Cell Viability - LYMP2-008 (AID 980); further: nearly all actives have a fitted effect of over 60% in size
How it was run: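 Human lymphoblastoid cells (2500/well) were plated, held 5 hr at 37 C, then exposed to compounds for 24 hr at 37 C in complete medium. Intracellular ATP was read by CellTiter-Glo luminescence; AC50 from Hill-fitted concentration-response.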

[6] = Cell Viability - LYMP2-010 (AID 981); further: nearly all actives have a fitted effect of over 55% in size
How it was run: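 Human lymphoblastoid LYMP2-010 cells (2500/well) were preincubated 5 hr at 37 C, then exposed to compounds for 24 hr at 37 C in complete medium. Intracellular ATP was measured by CellTiter-Glo luminescence after 30 min at room temperature; AC50 from Hill-fitted concentration-response.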

[7] = Cell Viability - LYMP2-012 (AID 982);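 further: cellular ATP by luciferase luminescence where a drop means cytotoxicity; cells exposed to compound for one day before reading; nearly all actives have a fitted effect of over 55% in size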
[8] = Cell Viability - LYMP2-014 (AID 983); further: series mostly up to about 92 µM; nearly all actives have a fitted effect of over 50% in size
How it was run: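 Human lymphoblastoid cells (2500/well) were pre-incubated 5 hr at 37 C, then exposed to compounds in complete medium for 24 hr at 37 C. Intracellular ATP was read by CellTiter-Glo luminescence after 30 min at room temperature; AC50 from Hill fits.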

[9] = Cell Viability - LYMP2-016 (AID 984); further: nearly all actives have a fitted effect of over 55% in size
How it was run: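 Cells were seeded at 2500 per well and rested 5 hr before a 24 hr compound exposure at 37 C. Viability was then gauged as cellular ATP by luciferase luminescence, with AC50 values fitted to the Hill equation.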

[10] = Cell Viability - LYMP2-018 (AID 985); further: nearly all actives have a fitted effect of over 50% in size
How it was run: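 Human lymphoblastoid cells (2500/well) were pre-incubated 5 hr at 37 C, then exposed to compounds for 24 hr at 37 C in complete medium. Viability was read as intracellular ATP by CellTiter-Glo luminescence; AC50 values came from Hill-equation fits.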

Measured: Potency

Nc1cccc(C(F)(F)F)c1
inactive: [1] | [2] | [3] | [4] | [5] | [6] | [7] | [8] | [9] | [10]

C=C(C)C1CC=C(C)C(OC(C)=O)C1 (stereo not given)
inactive: [1] | [2] | [3] | [4] | [5] | [6] | [7] | [8] | [9] | [10]

Clc1ccccn1
inactive: [1] | [2] | [3] | [4] | [5] | [6] | [7] | [8] | [9] | [10]

Cc1cc([N+](=O)[O-])ccc1N
inactive: [1] | [2] | [3] | [4] | [5] | [6] | [7] | [8] | [9] | [10]

CCCCC(CC)CNCC(CC)CCCC (stereo not given)
inactive: [1] | [2] | [3] | [4] | [5] | [6] | [7] | [8] | [9] | [10]

COc1ccc(N)c(OC)c1
inactive: [1] | [2] | [3] | [4] | [5] | [6] | [7] | [8] | [9] | [10]

CC(=O)OC(C)C
inactive: [1] | [2] | [3] | [4] | [5] | [6] | [7] | [8] | [9] | [10]

CCOCCOCC
inactive: [1] | [2] | [3] | [4] | [5] | [6] | [7] | [8] | [9] | [10]

Nc1cccc([N+](=O)[O-])c1
inactive: [1] | [2] | [3] | [4] | [5] | [6] | [7] | [8] | [9] | [10]

CCCCC(CC)COC(=O)CCCCC(=O)OCC(CC)CCCC (stereo not given)
inactive: [1] | [2] | [3] | [4] | [5] | [6] | [7] | [8] | [9] | [10]

O=[N+]([O-])c1ccc(NCCO)c(OCCO)c1
inactive: [1] | [2] | [3] | [4] | [5] | [6] | [7] | [8] | [9] | [10]

Cc1ccc2ncccc2c1
inactive: [1] | [2] | [3] | [4] | [5] | [6] | [7] | [8] | [9] | [10]

ClCCl
inactive: [1] | [2] | [3] | [4] | [5] | [6] | [7] | [8] | [9] | [10]

O=Cc1c(Cl)cccc1Cl
inactive: [1] | [2] | [3] | [4] | [5] | [6] | [7] | [8] | [9] | [10]

C=CCOC(=O)CCCCCCCC
inactive: [1] | [2] | [3] | [4] | [5] | [6] | [7] | [8] | [9] | [10]

Cc1cccc(Br)c1
inactive: [1] | [2] | [3] | [4] | [5] | [6] | [7] | [8] | [9] | [10]

NCCCCCCN
inactive: [1] | [2] | [3] | [4] | [5] | [6] | [7] | [8] | [9] | [10]

O=C(O)c1cccc(Cl)c1Cl
inactive: [1] | [2] | [3] | [4] | [5] | [6] | [7] | [8] | [9] | [10]

O=C(O)c1c(Cl)cccc1Cl
inactive: [1] | [2] | [3] | [4] | [5] | [6] | [7] | [8] | [9] | [10]

Cc1cccc(C)c1O
inactive: [1] | [2] | [3] | [4] | [5] | [6] | [7] | [8] | [9] | [10]

Nc1ccc([N+](=O)[O-])c(N)c1
inactive: [1] | [2] | [3] | [4] | [5] | [6] | [7] | [8] | [9] | [10]

CC=O
inactive: [1] | [2] | [3] | [4] | [5] | [6] | [7] | [8] | [9] | [10]

C=CCCCCCCC=C
inactive: [1] | [2] | [3] | [4] | [5] | [6] | [7] | [8] | [9] | [10]

Cc1c(N)cccc1N
inactive: [1] | [2] | [3] | [4] | [5] | [6] | [7] | [8] | [9] | [10]

Cc1ccc(CO)cc1
inactive: [1] | [2] | [3] | [4] | [5] | [6] | [7] | [8] | [9] | [10]

CC(C)(C)OCC1CO1 (stereo not given)
inactive: [1] | [2] | [3] | [4] | [5] | [6] | [7] | [8] | [9] | [10]

O=C(O)c1ccccc1[N+](=O)[O-]
inactive: [1] | [2] | [3] | [4] | [5] | [6] | [7] | [8] | [9] | [10]

CSCCC=O
inactive: [1] | [2] | [3] | [4] | [5] | [6] | [7] | [8] | [9] | [10]

COc1ccccc1[N+](=O)[O-]
inactive: [1] | [2] | [3] | [4] | [5] | [6] | [7] | [8] | [9] | [10]

CC/C=C/C#N
inactive: [1] | [2] | [3] | [4] | [5] | [6] | [7] | [8] | [9] | [10]

CC1CCC2CC1C2(C)C (stereo not given)
inactive: [1] | [2] | [3] | [4] | [5] | [6] | [7] | [8] | [9] | [10]

CCc1ccccc1
inactive: [1] | [2] | [3] | [4] | [5] | [6] | [7] | [8] | [9] | [10]

CCCCC(CC)COCC1CO1 (stereo not given)
inactive: [1] | [2] | [3] | [4] | [5] | [6] | [7] | [8] | [9] | [10]

O=C(O)c1ccc(C(=O)O)cc1
inactive: [1] | [2] | [3] | [4] | [5] | [6] | [7] | [8] | [9] | [10]

Nc1cccc(S(=O)(=O)O)c1
inactive: [1] | [2] | [3] | [4] | [5] | [6] | [7] | [8] | [9] | [10]

O=[N+]([O-])c1cc(C(F)(F)F)ccc1Cl
inactive: [1] | [2] | [3] | [4] | [5] | [6] | [7] | [8] | [9] | [10]

CC(=O)c1ccccc1[N+](=O)[O-]
inactive: [1] | [2] | [3] | [4] | [5] | [6] | [7] | [8] | [9] | [10]

Cc1ccc(C(C)(C)C)cc1
inactive: [1] | [2] | [3] | [4] | [5] | [6] | [7] | [8] | [9] | [10]

CC=C(Cl)Cl
inactive: [1] | [2] | [3] | [4] | [5] | [6] | [7] | [8] | [9] | [10]

Nc1ccccc1S(=O)(=O)O
inactive: [1] | [2] | [3] | [4] | [5] | [6] | [7] | [8] | [9] | [10]

COC(=O)CC#N
inactive: [1] | [2] | [3] | [4] | [5] | [6] | [7] | [8] | [9] | [10]

Cc1cccc(C(=O)O)c1[N+](=O)[O-]
inactive: [1] | [2] | [3] | [4] | [5] | [6] | [7] | [8] | [9] | [10]

Cc1ccc2ccccc2c1[N+](=O)[O-]
inactive: [1] | [2] | [3] | [4] | [5] | [6] | [7] | [8] | [9] | [10]

CCC=O
inactive: [1] | [2] | [3] | [4] | [5] | [6] | [7] | [8] | [9] | [10]

CCC(C)(C)C(=O)O
inactive: [1] | [2] | [3] | [4] | [5] | [6] | [7] | [8] | [9] | [10]

CC(=O)Nc1cccc(N)c1
inactive: [1] | [2] | [3] | [4] | [5] | [6] | [7] | [8] | [9] | [10]

C/C=C1\CC2C=CC1C2 (stereo not given)
inactive: [1] | [2] | [3] | [4] | [5] | [6] | [7] | [8] | [9] | [10]

CCN(CC)c1cccc(O)c1
inactive: [1] | [2] | [3] | [4] | [5] | [6] | [7] | [8] | [9] | [10]

Cc1ccc(Cl)cc1
inactive: [1] | [2] | [3] | [4] | [5] | [6] | [7] | [8] | [9] | [10]

NS(=O)(=O)O
inactive: [1] | [2] | [3] | [4] | [5] | [6] | [7] | [8] | [9] | [10]

C=Cc1ccccn1
inactive: [1] | [2] | [3] | [4] | [5] | [6] | [7] | [8] | [9] | [10]

CN(C)CCCCl
inactive: [1] | [2] | [3] | [4] | [5] | [6] | [7] | [8] | [9] | [10]
